Data on 39 compounds can be found in PubChem BioAssay.

Where “and” joins values, the source holds several entries; their conditions need not be identical. Identical values can stand only once. Calls of active or inactive are those of the source.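 How the source made its calls: active means z-score of at least 1.8 in each of two replicates, scored against plate mean and spread of sample wells; inactive means the rest.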

The first experiment in a line: suppressors of polyglutamine aggregation in yeast, 75Q-TubH (AID 1616). The conditions noted are these: S. cerevisiae 75Q-TubH polyglutamine aggregation suppression; stronger effect = higher value.
The compound `CCC(=O)OC1CCC2C3CCc4cc(O)ccc4C3CCC12C` (centres undefined) returned an aggregation suppression score of 0.421. On the same count and under the same terms, then `CC(=O)CCC1C2=NC(=C\C3=NC(=C(/C)C4=NC(C)(C5[N-]/C(=C\2C)C(C)(CCC(=O)NCC(C)OP(=O)(O)O[C@@H]2[C@@H](CO)OC(n6cnc7cc(C)c(C)cc76)[C@@H]2O)C5CC(N)=O)C(C)(CC(N)=O)C4CCC(N)=O)/C(C)(CC(N)=O)C3CCC(N)=O)/C1(C)C.[CH2-][C@H]1OC(n2cnc3c(N)ncnc32)[C@H](O)[C@@H]1O.[Co+2]` (some centres undefined), with 1.42; and `Fc1ccc(C(c2ccccc2)(c2ccccc2F)n2ccnc2)cc1` (centres undefined), with 1.35 and 0.117; and `CCC(=O)c1ccc2c(c1)N(CC(C)N(C)C)c1ccccc1S2` (centres undefined), with 1.33.

The nature of the next experiment: viability rescue of complex I mutant cybrids, primary screen, cell-based, galactose medium, ATP luminescence (AID 1645843).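 Further: positive z means more ATP and so rescue of galactose-driven cybrid death.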 The note with it: complex I mutant cybrid cells, 72 h, stronger effect = higher value.
On to `CCC1CN(C(=O)c2cc(-c3cnn(C)c3)nc3c(C)cccc23)CCN1C` (centres undefined), for which the z-score is -0.31 (inactive). With `Cc1ccccc1N1CCCN(C(=O)CCC(C)C)CC1`, the z-score was 3.28 (active).

Regarding `Cc1cccc(-n2cc(CN(C)C(=O)C(=O)c3ccco3)cn2)c1`, the z-score was 0.6 (inactive). Same read-out and setting: the figure for `O=C1NCCN(C(=O)c2ccc(Cl)c(F)c2)C1Cc1ccccc1` (centres undefined) is -0.565 (inactive); for `Fc1ccc(-n2cc(-c3ccnc(NCc4cnc5ccccn45)n3)cn2)cc1` it is -0.035 (inactive). The same measure, in the same setting: then `Cc1nsc(NC(=O)N2CCCC(C)(CO)C2)n1` (centres undefined), with -0.515 (inactive); and `CCOC(=O)c1cc(C)nc(N2CCCC(c3nc(C(C)C)no3)C2)n1` (centres undefined), with -0.54 (inactive); and `Cc1cc(CN(C)Cc2ccc(-c3nc(C)c(C)c(=O)[nH]3)cc2)ccn1`, with -0.52 (inactive). Same read-out and setting: the figure for `Cc1cn(CC(=O)Nc2cnn(C)n2)nc1-c1cccs1` is 0.735 (inactive); for `CCn1ncc(NC(=O)Cn2ccc(C(=O)OC)n2)n1` it is -0.44 (inactive). On to `COc1cccc2c(C)cc(N3CCC[C@H]3CO)nc12`, for which the z-score was -0.095 (inactive).

For `Cc1ccsc1C(=O)N1CCC(n2cc(C(C)(C)O)nn2)CC1`, the z-score was -0.505 (inactive).

As to `CCCCc1cc(=O)[nH]c(-c2ccc(CN3CCC(F)(F)CC3)cc2)n1`, the z-score was 0.255 (inactive). Same read-out and setting: then `CCOC(=O)c1ccc(N2CCC(c3ccccc3F)C2)nc1` (centres undefined), with -0.015 (inactive); and `CCCn1nc(NC(=O)Cn2ccc(-c3ccccc3F)n2)c2ccccc21`, with -1.28 (inactive). The same measure, in the same setting: then `Cc1ccc(OCc2nnc(NC(=O)NCCc3cnc[nH]3)s2)cc1`, with -0.48 (inactive); and `Cc1nsc(NC(=O)NCCC2CCCCCC2)n1`, with -1.07 (inactive). Take `CC(CCCC(C)(C)O)CCNC(C1CC1)C1CC1` (centres undefined): the z-score is -0.515 (inactive).

Turning to `Cc1ccc2c(C(=O)N3CCCC3c3nc(C)no3)cc(-c3cnn(C)c3)nc2c1` (centres undefined), the z-score was -0.585 (inactive).

For `Cc1ccc2c(=O)n(C3CC(C)(C)NC(C)(C)C3)cnc2c1C`, the z-score was -0.535 (inactive). On the same count and under the same terms, then `Cc1cccnc1CC(C)N(C)C(=O)c1cc(-c2cncnc2)nc2c(C)cccc12` (centres undefined), with 1.18 (inactive); and `Cc1nsc(NC(=O)NCc2cc(Cl)ccc2Cl)n1`, with -1.1 (inactive); and `CCn1ccnc1CN(C)Cc1ccc(-c2nc(C(F)(F)F)c(C)c(=O)[nH]2)cc1`, with 0.66 (inactive).

Regarding `Clc1cccn2c(-c3ccccc3OC3CCCC3)nnc12`, the z-score is 0.365 (inactive). Regarding `CC1(C)CCN(C(=O)c2cc(-c3cnc(C4CC4)nc3)nc3ccc(F)cc23)C1`, the z-score was -0.54 (inactive). Still for that read-out and setting: the figure for `CCc1noc(CN(C(=O)c2ccccc2-n2cccn2)C(C)C)n1` is -0.655 (inactive).

Regarding `CCC(CC)CN1CCC(N2CCSCC2)CC1`, the z-score was -0.55 (inactive).

In the case of `Cc1cccc(CN(C)Cc2ccc(-c3nc(C(F)(F)F)c(C)c(=O)[nH]3)cc2)n1`, the z-score is 0.78 (inactive). The same measure, in the same setting: the figure for `CN1CCN(C2CCCCCC2)CC1CCO` (centres undefined) is -0.575 (inactive); for `O=C(Nc1nc(-c2ccccc2)ns1)N1CCN(C2CCCCC2)C(=O)C1` it is -0.54 (inactive). Still for that read-out and setting: then `CC(C)c1nc(Cn2cnc3sc4c(c3c2=O)CCCC4)cs1`, with 1.35 (inactive); and `CN(Cc1nc(-c2cccnc2)no1)C(=O)c1nc2ccccc2s1`, with 0.26 (inactive); and `Cc1nsc(NC(=O)NCc2ccccc2OC(F)(F)F)n1`, with 0.2 (inactive). Same read-out and setting: the figure for `Cc1nn(C)c(C)c1-c1ccnc(N(C)Cc2cnn(C(C)C)c2)n1` is 0.67 (inactive); for `COc1cc(F)c(C(=O)N(C)CC2CCCCN2C)c(F)c1` (centres undefined) it is -0.575 (inactive).
